This is a sample that favours compounds with a hit; in the whole collection about 32% have one here.
PostGolgi yeast: growth inhibition of a yeast mutant, post-Golgi transport screen; 0.9% of 98,000 active; post-Golgi transport phenotypic cell assay; AID 739; inhibition, % at 10 µM;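 further: yeast cells grown in 1536-well plates; yeast grown about 18 h at 30C before absorbance read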
PostGolgi ctrl: growth of the yeast control strain, post-Golgi counter-screen. efflux-deficient yeast background strain, growth absorbance A615, 16 h. inhibition, % at 10 µM. 5% of 98,000 active. AID 738
CYP2C9 inhib: inhibitors of human CYP2C9; P11712; CYP2C9 Supersomes, luciferin-H conversion, luminescence; inhibition, % at 5 µM; 20% of 96,000 active; AID 777;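 active means blocking of liver enzyme CYP2C9 beyond about 50% at 5 µM, limit read from the data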
CYP2C19 inh: inhibitors of human CYP2C19. P33261. CYP2C19 Supersomes, luciferin-H EGE luminescence, 30 min. inhibition, % at 5 µM. 21% of 96,000 active. AID 778;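 active means CYP2C19 inhibition above a set limit at 5 µM in the primary screen, cut at about 50% in these data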;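 further: plate controls were negative control wells for no effect and 2.5 mM tranylcypromine positive control for full effect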
Target sequence (P33261 whole entry, looked up): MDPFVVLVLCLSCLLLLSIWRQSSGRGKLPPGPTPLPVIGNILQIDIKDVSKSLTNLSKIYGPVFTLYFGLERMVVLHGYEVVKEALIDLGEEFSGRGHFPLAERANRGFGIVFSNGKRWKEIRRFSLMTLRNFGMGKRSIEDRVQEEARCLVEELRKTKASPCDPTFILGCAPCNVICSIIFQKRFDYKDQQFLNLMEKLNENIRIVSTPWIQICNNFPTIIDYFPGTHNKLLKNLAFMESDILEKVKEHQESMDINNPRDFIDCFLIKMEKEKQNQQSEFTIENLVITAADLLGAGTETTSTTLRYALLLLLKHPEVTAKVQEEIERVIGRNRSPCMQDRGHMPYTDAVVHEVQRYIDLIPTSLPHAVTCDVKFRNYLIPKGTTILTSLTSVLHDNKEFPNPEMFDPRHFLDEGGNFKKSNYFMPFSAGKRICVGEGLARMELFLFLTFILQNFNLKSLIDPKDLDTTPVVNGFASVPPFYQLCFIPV
CYP2C19 act: increases human CYP2C19 enzyme activity | AID 1025 | activation factor at 5 µM | P33261 | recombinant CYP2C19, luciferin-H EGE luminescence; stronger effect = higher value; 0 = fully inhibited enzyme, 1 = untreated enzyme | 96,000 tested, under 10 active;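 active means activation factor of at least 2 at 5 µM in the primary screen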;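 further: 0 = wells with 2.5 mM tranylcypromine and 1 = vehicle-only wells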
CYP2C9 activ: activators of human CYP2C9; activation factor at 5 µM; recombinant CYP2C9, luciferin-H conversion, luminescence; stronger effect = higher value; factor 1 = untreated enzyme, 0 = blocked; 1.4% of 96,000 active; P11712;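 active means activation factor of 2 or more for CYP2C9 at a 5 µM dose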;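 further: 0 = sulfaphenazole-blocked wells and 1 = vehicle-only wells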
Starred values were filed as active, the others as inactive; . = no result shown. Unless noted, no stated cut-off is given here; in the data, active means inhibition above about 30%; inactive means the rest.

SMILES	PostGolgi yeast	PostGolgi ctrl	CYP2C9 inhib	CYP2C19 inh	CYP2C19 act	CYP2C9 activ
NC(=O)c1c(-c2cccs2)csc1N	-2	10	6	-9	1.1	0.9
CC(=O)NCN1CCN(CNC(C)=O)CC1	-4	1	-13	-15	1.1	1.1
Cc1nn2c(c1-c1ccc(Cl)cc1)N=C(c1ccco1)CC2c1ccccc1 (stereo not given)	23	35*	73*	25	0.8	0.3
N#CC1=C(N)Oc2cc3c(cc2C1c1ccc(Cl)cc1)OCO3 (stereo not given)	-4	30*	18	22	0.8	0.8
COc1ccc(N(Cc2ccco2)C(=O)c2ccccc2F)cc1OC	1	17	80*	71*	0.3	0.2
NC(N)=N/N=C/c1ccc(OCc2ccccc2)cc1	3	8	12	7	0.9	0.9
CCc1ccc(OCC(=O)NCCOc2ccccc2)cc1	-6	5	50*	30	0.7	0.5
CCCOc1ccc(Cn2cnc3ccccc32)cc1	2	28	87*	65*	0.4	0.1
COc1ccc(C2C(C(=O)c3ccc(C)o3)=C(O)C(=O)N2c2cc(C)on2)cc1OC (stereo not given)	7	1	14	1	1	0.9
CC(C)n1c(C(=O)OCC(=O)NCc2ccc3c(c2)OCO3)cc2occc21	-5	13	59*	12	0.9	0.4
CC(=O)c1c(C(C)=O)c(C)n(-c2nc(-c3ccc(Br)cc3)c(C)s2)c1C	-9	56*	-2	7	0.9	1
COc1cc2c(cc1OC)C(c1ccc(-c3cc(Cl)ccc3Cl)o1)=NCC2	26	52*	89*	73*	0.3	0.1
O=c1[nH]c(=O)n(Cc2ccco2)c2c1C(C(F)(F)F)(C(F)(F)F)N=C(CCc1ccccc1)N2	-1	1	68*	22	0.8	0.3
CC(C)(C)c1ccc(-c2noc(CCC(=O)NCC3CCCO3)n2)cc1 (stereo not given)	0	23	48	65*	0.4	0.5
CCOC(=O)c1ccc(N2C(=O)C=CC2=O)cc1	22	11	-56	-13	1.1	1.6
CC(C)(C)n1nnnc1C(c1cccs1)N(Cc1cccnc1)Cc1ccccc1Cl (stereo not given)	-6	27	92*	96*	0	0.1
Cc1ccc(-n2ncc3c2ncn2c(C)nnc32)cc1C	3	5	16	-2	1	0.8
Cc1nn2c(N3CCN(C4CCCC4)CC3)cc(C(C)(C)C)nc2c1-c1ccccc1	-7	12	31	-5	1.1	0.7
C=CCn1c(SCC(=O)NCc2ccco2)nc2sc3c(c2c1=O)CCC3	2	15	27	-2	1	0.7
O=C(Cn1c(=O)[nH]c2ccsc2c1=O)NC1CCCCC1	0	-1	-4	-11	1.1	1
O=C(CCc1nc(-c2ccccc2)c(-c2ccccc2)o1)OCc1ccc(Cl)cc1	1	0	29	4	1	0.7
Cc1cc(Oc2ccc(-c3ccccc3)cc2)n2ncnc2n1	-1	-8	28	29	0.7	0.7
c1ccc2c(c1)nc1n2CN(Cc2ccc3c(c2)OCO3)CN1	1	1	-11	-10	1.1	1.1
COC(=O)C1=C(CSc2nncn2C)NC(=O)NC1c1ccc(F)cc1 (stereo not given)	-3	6	3	-4	1	1
CN(CCCNC(=O)C1CCC(=O)N1Cc1ccc(F)cc1)c1ccccc1 (stereo not given)	-5	-3	3	21	0.8	1
SMILES	PostGolgi yeast	PostGolgi ctrl	CYP2C9 inhib	CYP2C19 inh	CYP2C19 act	CYP2C9 activ
c1ccc(Cc2ccc(OCCn3cncn3)cc2)cc1	5	5	98*	97*	0	0
CCCN1C(=O)c2cc(C(=O)NCc3ccc(OC)cc3)ccc2C1O (stereo not given)	11	-5	15	-3	1	0.9
O=C(Nc1nnc(-c2ccc3c(c2)CCCC3)o1)c1ccc(Cl)cc1Cl	85*	30	32	7	0.9	0.7
O=C(COC(=O)Cc1cn2ccsc2n1)NC12CC3CC(CC(C3)C1)C2	-4	20	34	59*	0.4	0.7
Cc1ccc(-c2cc(C(F)F)n3ncc(C(=O)N4CCN5CCCC5C4)c3n2)cc1 (stereo not given)	1	1	37	-7	1.1	0.6
COc1ccccc1CNC(=O)c1ccccc1N(C)S(C)(=O)=O	4	-2	8	29	0.7	0.9
CC1=C(C)CC2C(=O)N(Cc3ccccc3)C(=O)C2C1 (stereo not given)	-1	9	18	30	0.7	0.8
CC(C)(C)NC(=O)C(c1ccco1)N(C(=O)Cn1nnc(-c2ccc(F)cc2)n1)c1cccc(F)c1 (stereo not given)	2	36*	.	.	.	.
Cn1c(=O)cc(SCC(=O)NCc2cccnc2)c2ccccc21	0	-1	.	.	.	.
Cc1cccc(N2CCN(C(=O)c3cc4n(n3)C(C(F)(F)F)CC(c3ccco3)N4)CC2)c1C (stereo not given)	4	24	88*	1	1	0.1
O=C(Nc1ccc(O)cc1C(=O)O)c1ccc2c(c1)C(=O)N(Cc1ccco1)C2=O	-20	-4	60*	-2	1	0.4
Cn1c(=O)cc(OCC(=O)NC2CCCCC2)c2ccccc21	21	1	2	62*	0.4	1
Cc1ccc(OCCNS(=O)(=O)c2cccs2)cc1	-8	6	85*	100*	0	0.2
COc1ccc(CCNC(=O)c2cc3c(=O)n4cccc(C)c4nc3n(Cc3ccncc3)c2=N)cc1	.	.	87*	90*	0.1	0.1
O=C(N1CCCCC1)C1(c2ccccc2)CCOCC1	-1	12	9	22	0.8	0.9
COc1ccc(-c2nc(C#N)c(NCC3CCCO3)o2)cc1 (stereo not given)	2	4	68*	59*	0.4	0.3
CCOC(=O)C1CCCN(Cc2cc(Br)c(OC)cc2OC)C1 (stereo not given)	-1	-1	5	84*	0.2	1
CC(=NCCCn1ccnc1)C1=C(O)c2ccccc2C1=O	-4	2	81*	46	0.5	0.2
COCCn1c(C)cc(C(=O)COC(=O)C23CC4CC(CC(O)(C4)C2)C3)c1C	5	-1	-41	-5	1.1	1.4
CCc1cc2c(=O)n(N)c(CCC(=O)O)nc2s1	-2	1	-4	-6	1.1	1
COc1ccc(CCC(=O)Nc2nc3ccccc3[nH]2)cc1	25	5	7	2	1	0.9
O=C(O)CCCC(=O)N1CC(=O)Nc2ccccc21	0	15	5	4	1	1
CCc1nc(OCCN(CC)CC)c2oc3ccccc3c2n1	4	8	-10	-7	1.1	1.1
N#CC1=C(N)OC2=C(C(=O)CCC2)C12CCN(C(=O)OCc1ccccc1)CC2	.	.	66*	99*	0	0.3
